In PubChem BioAssay AID651871 (Sanford-Burnham Center for Chemical Genomics, 2012):
Where “and” joins values, the source holds several entries; their conditions need not be identical. Equal values may be shown once.

Each compound was assayed on HL-1 (assay: protection of cardiomyocytes from stress damage, SAR follow-up, cell-based, panel, H9c2 and HL-1, ATP luminescence, set 2 (AID 651871;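 further: cells exposed to stressor for 2 h before ATP readout; reference of the scale not given here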)). Conditions: H9c2/HL-1 cardiomyocytes, H2O2 oxidative stress; with H2O2, run 1, at 79 µM (top of the series).
In the case of CCOC(=O)c1cccc(NC(=O)CNC(=O)c2cc(-c3cc(OC)c(OC)c(OC)c3)nc3ccccc23)c1, the activity (protection/inhibition) was 56.7%. With COc1ccc2c(c1OC)C(=O)N1c3ccccc3C(=O)N(Cc3cccc(Cl)c3Cl)C21 (centres undefined) the activity (protection/inhibition) was -0.863% and -7.11% and 4.56%. For COc1ccc2nc(-c3cc(OC)c(OC)c(OC)c3)cc(C(=O)NCC(=O)Nc3ccc(C(C)=O)cc3)c2c1, the activity (protection/inhibition) was 41.2% and 24.9%. For COc1cc(-c2cc(C(=O)Nc3cccc(C(=O)NCc4ccccc4)c3)c3ccccc3n2)cc(OC)c1OC, the activity (protection/inhibition) was 34.6%.
